# Laboratory results: PubChem BioAssay (EPA / NIEHS)
# Results filed as inconclusive are left out. Active and inactive are the calls of the source. The calls were made as follows: active = hit-call score of the fitted dose curve at least 0.9, where 1 is the maximum; inconclusive = response in the unintended direction; inactive = score below 0.9.
# Experiments:
# [1] = TOX21_p53_BLA_p2_viability: Viability Assessment in the Tox21 HCT-116 p53 Agonism Beta-lactamase Assay, Phase 2 (AID 2283591);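 also: compound exposure lasted 16 h at 37 °C; actives lower the ATP signal meaning cytotoxicity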
# In short: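 Cytotoxicity readout: CellTiter-Glo ATP luminescence, 30 min at room temperature, after the beta-lactamase read. Cells were HCT116 exposed 16 h at 37C to compounds pin-transferred at 217-fold dilution from DMSO stocks.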
# [2] = molecular target: Cellular tumor antigen p53 (Homo sapiens) (UniProt P04637); assay: TOX21_p53_BLA_p3_ratio: Tox21 HCT-116 p53 Agonism Beta-lactamase Assay, Ratio, Phase 3 (AID 2283596)
# Chain of Cellular tumor antigen p53 (Homo sapiens) (P04637 whole entry, looked up): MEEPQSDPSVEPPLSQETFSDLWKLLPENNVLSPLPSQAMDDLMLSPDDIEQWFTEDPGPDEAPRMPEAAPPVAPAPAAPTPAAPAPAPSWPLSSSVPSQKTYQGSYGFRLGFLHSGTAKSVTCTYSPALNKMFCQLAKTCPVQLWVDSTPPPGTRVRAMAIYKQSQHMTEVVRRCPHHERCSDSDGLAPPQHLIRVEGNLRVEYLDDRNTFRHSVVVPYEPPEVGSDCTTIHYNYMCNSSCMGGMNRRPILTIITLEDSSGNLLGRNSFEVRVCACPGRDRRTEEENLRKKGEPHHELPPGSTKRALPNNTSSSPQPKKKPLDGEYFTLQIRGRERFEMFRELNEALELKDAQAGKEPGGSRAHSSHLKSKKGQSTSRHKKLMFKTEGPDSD
# In short: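 Cells were seeded at 4000/well, rested 5 h at 37C, then dosed with DMSO compound solutions (217-fold dilution) for 16 h. CCF4-AM substrate was loaded for 2 h at room temperature, and the 460/530 nm emission ratio was fitted for gain of signal versus DMSO.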
# [3] = molecular target: Cellular tumor antigen p53 (Homo sapiens) (UniProt P04637); assay: TOX21_p53_BLA_p5_ratio: Tox21 HCT-116 p53 Agonism Beta-lactamase Assay, Ratio, Phase 5 (AID 2283599)
# In short: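 Beta-lactamase reporter ratio (blue 460 nm over green 530 nm, 405 nm excitation) after 2 h CCF4-AM loading, in HCT-116 cells exposed 16 h at 37 C to compounds pinned at 217-fold dilution. Increases relative to DMSO baseline scored.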
# [4] = molecular target: Cellular tumor antigen p53 (Homo sapiens) (UniProt P04637); assay: TOX21_p53_BLA_p4_ratio: Tox21 HCT-116 p53 Agonism Beta-lactamase Assay, Ratio, Phase 4 (AID 2283601)
# In short: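 Signal is the blue/green (460nm/530nm) ratio of cleaved versus uncleaved CCF4-AM substrate, read after 2 h substrate loading. Cells were HCT116 carrying the p53-responsive beta-lactamase reporter, dosed 16 h at 37C, 5% CO2; CellTiter-Glo measured in parallel.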
# [5] = TOX21_p53_BLA_p4_viability: Viability Assessment in the Tox21 HCT-116 p53 Agonism Beta-lactamase Assay, Phase 4 (AID 2283597);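 also: hits lower the luminescence signal meaning cytotoxicity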
# In short: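 Cytotoxicity as reduced cellular ATP (CellTiter-Glo luminescence, 30 min room temperature), measured in the same wells following the CCF4 FRET p53 reading. Human HCT-116 cells received compounds in DMSO (217-fold dilution) for 16 h.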
# [6] = TOX21_p53_BLA_p5_viability: Viability Assessment in the Tox21 HCT-116 p53 Agonism Beta-lactamase Assay, Phase 5 (AID 2283600)
# In short: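 Viability came from CellTiter-Glo ATP luminescence, read after 30 min at room temperature. Before this, HCT-116 p53-bla cells (4000/well) had 16 hours of compound exposure at 37C, with DMSO stocks diluted 217-fold on transfer.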
# [7] = molecular target: Estrogen receptor (Homo sapiens) (UniProt P03372); assay: CCTE_Deisenroth_AIME_96WELL_LUC_Active: CCTE's 96-well Estrogen Receptor Transactivation Assay with AIME metabolic competence (ERTA luciferase; metabolism positive), Deisenroth Lab (AID 2284023)
# Chain of Estrogen receptor (Homo sapiens) (P03372 whole entry, looked up): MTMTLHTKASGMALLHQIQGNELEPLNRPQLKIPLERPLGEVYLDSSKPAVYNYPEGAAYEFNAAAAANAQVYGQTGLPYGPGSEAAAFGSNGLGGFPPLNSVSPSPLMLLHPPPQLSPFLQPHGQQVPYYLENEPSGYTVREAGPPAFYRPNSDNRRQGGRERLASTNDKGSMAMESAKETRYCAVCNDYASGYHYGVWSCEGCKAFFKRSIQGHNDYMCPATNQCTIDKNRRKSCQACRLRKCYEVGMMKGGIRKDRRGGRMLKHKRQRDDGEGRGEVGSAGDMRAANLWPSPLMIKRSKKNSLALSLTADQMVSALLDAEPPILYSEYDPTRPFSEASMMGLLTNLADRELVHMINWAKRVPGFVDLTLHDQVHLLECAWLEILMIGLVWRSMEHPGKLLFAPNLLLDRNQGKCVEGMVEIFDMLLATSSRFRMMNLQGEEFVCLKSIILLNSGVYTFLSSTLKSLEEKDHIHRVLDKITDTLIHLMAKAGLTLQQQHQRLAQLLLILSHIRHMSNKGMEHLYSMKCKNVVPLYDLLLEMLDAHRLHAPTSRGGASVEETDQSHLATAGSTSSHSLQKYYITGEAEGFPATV
# In short: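 Metabolism-positive mode: induced rat hepatic S9 in alginate microspheres conditions test solutions (0.002 - 200 uM, 10 points) for 2 hours. VM7Luc4E2 ER luciferase reporter cells then exposed 24 h; positive-direction fit against 17beta-estradiol, n=4 typical.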
# [8] = molecular target: Estrogen receptor (Homo sapiens) (UniProt P03372); assay: CCTE_Deisenroth_AIME_96WELL_LUC_Inactive: CCTE's 96-well Estrogen Receptor Transactivation Assay without AIME metabolic competence (ERTA luciferase; metabolism negative), Deisenroth Lab (AID 2284025)
# In short: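 Metabolism-negative arm: chemicals (0.002–200 uM, 10 points) incubated 2 h with alginate-water microspheres, then medium moved onto VM7Luc4E2 cells for 24 h luciferase read-out. Positive direction vs 17beta-estradiol; n≥4 experiments.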
# [9] = CCTE_Deisenroth_AIME_96WELL_CTox_Active: Cytotoxicity Assessment (CTOX) in CCTE's 96-well Estrogen Receptor Transactivation Assay with AIME metabolic competence (metabolism positive), Deisenroth Lab (AID 2284028)
# In short: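 Cytotoxicity in VM7Luc4E2 breast cells after 24 h exposure to medium from a 2 h metabolic pre-incubation with induced rat hepatic S9 in alginate microspheres; fluorescent live-cell protease readout, 10-point series 0.002–200 uM, n=4.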
# [10] = CCTE_Deisenroth_AIME_96WELL_CTox_Inactive: Cytotoxicity Assessment (CTOX) in CCTE's 96-well Estrogen Receptor Transactivation Assay without AIME metabolic competence (metabolism negative), Deisenroth Lab (AID 2284029)
# In short: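 Metabolism-negative mode: alginate-water lids without rat S9, 2 h pre-incubation of 10-point series (0.002 - 200 uM). Conditioned medium on VM7Luc4E2 cells 24 h; loss of fluorescent live-cell protease signal marks cytotoxicity.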
# [11] = molecular target: Thyroid hormone receptor alpha (Rattus norvegicus) + Thyroid hormone receptor beta (Rattus norvegicus) (UniProt P18113+P63059); assay: TOX21_TR_LUC_GH3_Antagonist_Followup: Tox21 GH3 Thyroid Hormone Receptor Antagonism Luciferase Follow-Up Assay (AID 2283942)
# In short: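 Loss of T3-driven (1.0 nM final) reporter activity in GH3 cells was read by ONE-Glo luminescence after 24 h incubation at 37C; 15-point compound series spanned 92 uM to 5nM final, 1,500 cells/well.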
# [12] = molecular target: THRB (gene 7068) (UniProt P10828); assay: TOX21_TRB_BLA_Antagonist_Followup_ratio: Tox21 Thyroid Hormone Receptor beta Antagonism Beta-lactamase (BLA) Follow-Up Assay, Ratio (AID 2283958)
# Chain of THRB (gene 7068) (P10828 whole entry, looked up, the tested form may be a part): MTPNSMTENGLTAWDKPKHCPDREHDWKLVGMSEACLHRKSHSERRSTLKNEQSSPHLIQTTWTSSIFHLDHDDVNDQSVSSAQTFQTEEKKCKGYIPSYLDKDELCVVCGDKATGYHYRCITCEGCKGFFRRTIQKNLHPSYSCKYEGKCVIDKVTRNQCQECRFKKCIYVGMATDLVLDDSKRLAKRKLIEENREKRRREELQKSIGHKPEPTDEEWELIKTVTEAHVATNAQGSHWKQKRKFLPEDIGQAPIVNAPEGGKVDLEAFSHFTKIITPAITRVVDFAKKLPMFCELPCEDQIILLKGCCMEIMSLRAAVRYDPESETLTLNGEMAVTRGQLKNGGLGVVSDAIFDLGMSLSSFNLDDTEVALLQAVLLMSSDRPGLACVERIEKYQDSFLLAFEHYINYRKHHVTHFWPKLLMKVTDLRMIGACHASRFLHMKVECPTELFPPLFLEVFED
# In short: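 Cells were plated and allowed to attach for 5 h, then dosed with compounds in DMSO at 11 concentrations for 18 h at 37C. Beta-lactamase reporter activity was measured via CCF4-AM FRET as the 460:530 nm ratio.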
# [13] = molecular target: THRB (gene 7068) (UniProt P10828); assay: TOX21_TRB_COA_Antagonist_Followup_ratio: Tox21 Thyroid Hormone Receptor beta Antagonism through Coactivator Recruitment Follow-Up Assay, Ratio (AID 2283967)
# In short: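 Coactivator recruitment to the GST-tagged TRb ligand-binding domain (5.0 nM) was read as the 520/495 nm TR-FRET ratio, using 200 nM fluorescein SRC-2 peptide and 2 nM terbium anti-GST. Scaled between DMSO and T3 wells; loss of signal fitted.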
# [14] = TOX21_TR_RXR_BLA_Antagonist_Followup_viability: Viability Assessment in the Tox21 Thyroid Hormone Receptor beta Retinoid X Receptor alpha (RXRa) Antagonism Beta-lactamase (BLA) Follow-Up Assay (AID 2283979)
# In short: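 Follow-up compounds (11 concentrations, triplicate) were incubated 16 h at 37C/5% CO2 with HEK293T RXRa-bla cells seeded at 2,500/well in charcoal-stripped-serum medium. ATP content by CellTiter-Glo luminescence gave viability; curves fitted in both directions against DMSO.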
smiles,measurement,setting,value
COc1c(O)cc2c(c1O)[C@@H]1O[C@H](CO)[C@@H](O)[C@H](O)[C@H]1OC2=O,outcome,[1],inactive
same,outcome,[2],inactive
same,outcome,[3],inactive
same,outcome,[4],inactive
CN1CCCC(n2nc(Cc3ccc(Cl)cc3)c3ccccc3c2=O)CC1 (stereo unspecified),outcome,[1],inactive
same,outcome,[5],inactive
CC[N+](C)(C)c1cccc(O)c1,outcome,[1],inactive
same,outcome,[2],inactive
same,outcome,[3],inactive
same,outcome,[4],inactive
Cc1c(N)cccc1[N+](=O)[O-],outcome,[1],inactive
same,outcome,[5],inactive
same,outcome,[3],inactive
same,outcome,[6],inactive
CC(=O)[C@@]1(O)CC[C@H]2[C@@H]3C[C@H](C)C4=CC(=O)CC[C@]4(C)[C@H]3CC[C@@]21C,outcome,[1],inactive
same,outcome,[5],inactive
same,outcome,[3],inactive
CC(C)=CC(=O)C=C(C)C,outcome,[1],inactive
same,outcome,[5],inactive
same,outcome,[3],inactive
same,outcome,[6],inactive
CC(=O)N=c1sc(S(N)(=O)=O)nn1C,outcome,[1],inactive
same,outcome,[5],inactive
same,outcome,[3],inactive
same,outcome,[6],inactive
same,outcome,[4],inactive
C(=C\c1ccccc1)/c1ccccc1,outcome,[1],inactive
same,outcome,[2],inactive
same,outcome,[6],inactive
same,AC50,[7],18 µM (active)
same,AC50,[8],44.6 µM (active)
same,outcome,[9],inactive
same,outcome,[10],inactive
CC(=O)Nc1ccc(C)c(Cl)c1,outcome,[1],inactive
same,outcome,[5],inactive
same,outcome,[3],inactive
same,outcome,[6],inactive
O=C(Cc1cccs1)N[C@@H]1C(=O)N2C(C(=O)[O-])=C(C[n+]3ccccc3)CS[C@H]12,outcome,[1],inactive
same,outcome,[2],inactive
same,outcome,[3],inactive
same,outcome,[6],inactive
same,outcome,[4],inactive
CCC1=C(C)CN(C(=O)NCCc2ccc(S(=O)(=O)NC(=O)NC3CCC(C)CC3)cc2)C1=O (stereo unspecified),outcome,[1],inactive
same,outcome,[5],inactive
same,outcome,[3],inactive
CC(=O)C1CCCCC1=O (stereo unspecified),outcome,[1],inactive
same,outcome,[2],inactive
same,outcome,[6],inactive
Clc1ccccc1-c1nc(-c2ccncc2)no1,outcome,[1],inactive
same,outcome,[5],inactive
same,outcome,[3],inactive
same,outcome,[6],inactive
COc1ccc2c(c1)c(CC(=O)OCC(=O)O)c(C)n2C(=O)c1ccc(Cl)cc1,outcome,[1],inactive
same,outcome,[5],inactive
CC(NN)c1ccccc1 (stereo unspecified),outcome,[1],inactive
same,outcome,[2],inactive
same,outcome,[6],inactive
same,outcome,[4],inactive
O=CNNC=O,outcome,[1],inactive
same,outcome,[2],inactive
same,outcome,[3],inactive
same,outcome,[4],inactive
CCc1cnc(C(=O)O)c(C(=O)O)c1,outcome,[1],inactive
same,outcome,[2],inactive
same,outcome,[3],inactive
same,outcome,[4],inactive
CCN(CC)CCc1nc(-c2ccccc2)no1,outcome,[1],inactive
same,outcome,[2],inactive
same,outcome,[3],inactive
same,outcome,[4],inactive
O=C1OC(=O)C2CCCCC12 (stereo unspecified),outcome,[1],inactive
same,outcome,[5],inactive
same,outcome,[3],inactive
N[C@@H](C(=O)N[C@@H]1C(=O)N2C(C(=O)O)=C(CSc3cn[nH]n3)CS[C@H]12)c1ccc(O)cc1,outcome,[1],inactive
same,outcome,[5],inactive
same,outcome,[3],inactive
same,outcome,[6],inactive
CC=CC1=C(C(=O)O)N2C(=O)[C@@H](NC(=O)[C@H](N)c3ccc(O)cc3)[C@H]2SC1,outcome,[1],inactive
same,outcome,[2],inactive
same,outcome,[3],inactive
same,outcome,[6],inactive
same,outcome,[4],inactive
c1cnc(N2CCN(Cc3ccc4c(c3)OCO4)CC2)nc1,outcome,[1],inactive
same,outcome,[5],inactive
O=C(O)c1ccc(CO)o1,outcome,[1],inactive
same,outcome,[5],inactive
same,outcome,[6],inactive
same,outcome,[4],inactive
O=C1c2ccccc2CN2C(=O)c3ccccc3CN12,outcome,[1],inactive
same,outcome,[5],inactive
same,outcome,[3],inactive
same,outcome,[4],inactive
NC(=S)Nc1cccc2ccccc12,outcome,[1],inactive
same,outcome,[5],inactive
same,outcome,[3],inactive
same,outcome,[4],inactive
CC1(C)[C@@H](OC(=O)CCC(=O)O)CC[C@]2(C)[C@H]3C(=O)C=C4[C@@H]5C[C@@](C)(C(=O)O)CC[C@]5(C)CC[C@@]4(C)[C@]3(C)CC[C@@H]12,outcome,[1],inactive
same,outcome,[3],inactive
same,outcome,[6],inactive
O=C(CCCCCCCCC#CI)Oc1ccccc1,outcome,[1],inactive
same,outcome,[5],inactive
same,outcome,[4],inactive
same,outcome,[11],inactive
same,outcome,[12],inactive
same,outcome,[13],inactive
same,outcome,[14],inactive
CN1C(CCl)Nc2cc(Cl)c(S(N)(=O)=O)cc2S1(=O)=O (stereo unspecified),outcome,[1],inactive
same,outcome,[5],inactive
same,outcome,[3],inactive
same,outcome,[4],inactive
O=[N+]([O-])c1ccc2[nH]ncc2c1,outcome,[1],inactive
same,outcome,[5],inactive
same,outcome,[3],inactive
same,outcome,[6],inactive
same,outcome,[4],inactive
CS(=O)(=O)c1ccc([C@@H](O)[C@@H](CF)NC(=O)C(Cl)Cl)cc1,outcome,[1],inactive
same,outcome,[3],inactive
O=C(O)c1cc2ccccc2c(Cc2c(O)c(C(=O)O)cc3ccccc23)c1O,outcome,[1],inactive
same,outcome,[5],inactive
same,outcome,[3],inactive
same,outcome,[6],inactive
same,outcome,[4],inactive
CC(=O)Nc1cccc(C)c1,outcome,[1],inactive
same,outcome,[5],inactive
same,outcome,[6],inactive
same,outcome,[4],inactive
O=C1c2c(O)cccc2C([C@@H]2O[C@H](CO)[C@@H](O)[C@H](O)[C@H]2O)c2cc(CO)cc(O)c21 (stereo partly specified),outcome,[1],inactive
same,outcome,[5],inactive
same,outcome,[3],inactive
same,outcome,[6],inactive
same,outcome,[4],inactive
